# Results as given in publication PMC7862700, “An all-to-all approach to the identification of sequence-specific readers for epigenetic DNA modifications on cytosine”.
# Tests used:
# Assay in all cases: DAPPL (digital affinity profiling via proximity ligation, sequencing); 10 mM Tris-HCl pH 7.5, 50 mM NaCl, 1 mM DTT, 4% glycerol, room temperature, 30 min; GST-TFs on glutathione beads, 16-mer random dsDNA library, 0.1% formaldehyde crosslink after washing; high values mean tight binding
# FEV = biological target: T1, FEV (Homo sapiens, UniProt Q99581 1-238); conditions: protein: recombinant; tags: N-terminal GST; dsDNA, one strand shown
# T1 sequence: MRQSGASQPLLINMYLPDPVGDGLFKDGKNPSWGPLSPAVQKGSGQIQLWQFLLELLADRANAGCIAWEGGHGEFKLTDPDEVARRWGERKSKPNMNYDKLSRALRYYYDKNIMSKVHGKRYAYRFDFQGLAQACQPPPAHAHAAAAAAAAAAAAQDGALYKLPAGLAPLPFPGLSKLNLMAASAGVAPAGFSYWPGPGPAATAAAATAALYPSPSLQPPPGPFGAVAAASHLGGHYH
# Outline: (§1)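 Binding signal is given per hexamer as its read frequency for a factor divided by its frequency in the tag-only sample. GST-fused human transcription factors were expressed in yeast, captured on glutathione beads, barcoded with DNA and pooled with that sample, then incubated with 200 nmole of a 16-mer random double-stranded DNA library in Tris/NaCl/DTT/glycerol buffer for 30 min at room temperature. The pools were then washed, crosslinked, proximity-ligated, amplified by PCR and sequenced on an Illumina NextSeq500.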
# ETV5 = ETV5 (Homo sapiens, UniProt P41161 1-510); conditions: protein: recombinant; tags: N-terminal GST; dsDNA, one strand shown
# Sequence of ETV5 (P41161 whole entry): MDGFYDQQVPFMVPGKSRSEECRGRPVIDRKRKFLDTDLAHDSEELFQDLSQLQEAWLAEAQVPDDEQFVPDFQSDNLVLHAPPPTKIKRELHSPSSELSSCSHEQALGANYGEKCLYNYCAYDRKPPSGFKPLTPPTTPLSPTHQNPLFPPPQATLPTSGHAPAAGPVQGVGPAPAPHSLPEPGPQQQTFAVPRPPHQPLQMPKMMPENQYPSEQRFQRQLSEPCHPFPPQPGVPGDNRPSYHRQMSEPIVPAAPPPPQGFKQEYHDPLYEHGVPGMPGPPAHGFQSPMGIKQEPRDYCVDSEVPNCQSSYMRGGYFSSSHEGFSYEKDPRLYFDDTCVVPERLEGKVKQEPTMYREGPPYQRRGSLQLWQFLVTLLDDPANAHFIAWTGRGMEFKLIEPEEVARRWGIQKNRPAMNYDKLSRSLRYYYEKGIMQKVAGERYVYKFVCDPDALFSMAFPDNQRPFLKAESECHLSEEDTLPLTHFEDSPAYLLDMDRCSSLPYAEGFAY
# Outline: as §1
# HSF1 = HSF1 (Homo sapiens, UniProt Q00613 1-529); conditions: protein: recombinant; tags: N-terminal GST; chain copies: 3; dsDNA, one strand shown
# Sequence of HSF1 (Q00613 whole entry): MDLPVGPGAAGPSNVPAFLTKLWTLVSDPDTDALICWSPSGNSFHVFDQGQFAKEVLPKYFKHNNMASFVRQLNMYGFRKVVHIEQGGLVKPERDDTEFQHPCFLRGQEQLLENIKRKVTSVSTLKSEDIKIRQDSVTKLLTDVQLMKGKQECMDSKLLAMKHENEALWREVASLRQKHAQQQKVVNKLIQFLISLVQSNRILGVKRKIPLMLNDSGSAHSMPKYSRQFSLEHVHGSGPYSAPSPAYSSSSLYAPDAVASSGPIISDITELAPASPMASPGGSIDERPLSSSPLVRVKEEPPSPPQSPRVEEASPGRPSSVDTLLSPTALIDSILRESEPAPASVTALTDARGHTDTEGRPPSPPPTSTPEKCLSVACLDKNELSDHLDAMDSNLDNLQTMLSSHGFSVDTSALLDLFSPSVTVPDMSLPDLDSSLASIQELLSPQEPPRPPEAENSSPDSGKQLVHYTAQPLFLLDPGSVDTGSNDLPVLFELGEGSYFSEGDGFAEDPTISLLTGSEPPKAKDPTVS
# Outline: as §1
# SPIC = biological target: T2, SPIC (Homo sapiens, UniProt Q8N5J4 1-248); conditions: protein: recombinant; tags: N-terminal GST; dsDNA, one strand shown
# T2 sequence: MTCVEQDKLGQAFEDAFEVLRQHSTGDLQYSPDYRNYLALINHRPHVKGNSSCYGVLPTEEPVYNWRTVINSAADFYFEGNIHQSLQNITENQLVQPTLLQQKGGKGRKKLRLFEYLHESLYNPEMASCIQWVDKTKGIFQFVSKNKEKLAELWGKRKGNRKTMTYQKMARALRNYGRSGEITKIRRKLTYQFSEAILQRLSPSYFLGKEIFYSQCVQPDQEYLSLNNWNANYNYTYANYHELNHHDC
# Outline: as §1
# ELF4 = ELF4 (Homo sapiens, UniProt Q99607 1-663); conditions: protein: recombinant; tags: N-terminal GST; dsDNA, one strand shown
# Sequence of ELF4 (Q99607 whole entry): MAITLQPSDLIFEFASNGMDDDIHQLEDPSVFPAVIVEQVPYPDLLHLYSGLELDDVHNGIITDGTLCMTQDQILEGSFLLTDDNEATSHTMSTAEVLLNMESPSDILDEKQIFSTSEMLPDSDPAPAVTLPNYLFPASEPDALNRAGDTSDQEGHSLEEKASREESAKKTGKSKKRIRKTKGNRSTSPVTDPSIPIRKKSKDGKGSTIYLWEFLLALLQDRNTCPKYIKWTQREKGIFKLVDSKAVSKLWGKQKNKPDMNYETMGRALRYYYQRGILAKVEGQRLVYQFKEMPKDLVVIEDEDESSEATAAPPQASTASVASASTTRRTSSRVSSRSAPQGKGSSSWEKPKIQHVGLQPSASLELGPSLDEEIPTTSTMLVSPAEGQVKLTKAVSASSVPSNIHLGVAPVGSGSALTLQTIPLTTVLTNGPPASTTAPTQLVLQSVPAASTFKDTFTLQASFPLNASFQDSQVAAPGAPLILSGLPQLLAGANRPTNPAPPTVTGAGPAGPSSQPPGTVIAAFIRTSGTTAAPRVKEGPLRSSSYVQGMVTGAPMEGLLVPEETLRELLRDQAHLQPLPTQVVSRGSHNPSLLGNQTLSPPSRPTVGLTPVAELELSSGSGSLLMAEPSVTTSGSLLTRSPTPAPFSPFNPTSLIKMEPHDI
# Outline: as §1
# ELK4 = biological target: T3, ELK4 (Homo sapiens, UniProt P28324-2 1-405); conditions: protein: recombinant; tags: N-terminal GST; dsDNA, one strand shown
# T3 sequence: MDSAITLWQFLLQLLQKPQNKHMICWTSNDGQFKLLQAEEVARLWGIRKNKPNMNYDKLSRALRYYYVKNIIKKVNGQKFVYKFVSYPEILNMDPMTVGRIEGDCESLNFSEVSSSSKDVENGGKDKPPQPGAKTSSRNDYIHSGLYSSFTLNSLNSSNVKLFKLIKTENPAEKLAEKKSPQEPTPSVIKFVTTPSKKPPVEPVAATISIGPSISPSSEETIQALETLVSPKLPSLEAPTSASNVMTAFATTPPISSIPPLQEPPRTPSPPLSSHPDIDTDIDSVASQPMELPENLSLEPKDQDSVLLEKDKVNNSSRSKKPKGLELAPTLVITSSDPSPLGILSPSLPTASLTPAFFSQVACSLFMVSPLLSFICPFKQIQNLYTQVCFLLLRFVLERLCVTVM
# Outline: as §1
# ETV2 = biological target: T4, ETV2 (Homo sapiens, UniProt O00321 1-342); conditions: protein: recombinant; tags: N-terminal GST; dsDNA, one strand shown
# T4 sequence: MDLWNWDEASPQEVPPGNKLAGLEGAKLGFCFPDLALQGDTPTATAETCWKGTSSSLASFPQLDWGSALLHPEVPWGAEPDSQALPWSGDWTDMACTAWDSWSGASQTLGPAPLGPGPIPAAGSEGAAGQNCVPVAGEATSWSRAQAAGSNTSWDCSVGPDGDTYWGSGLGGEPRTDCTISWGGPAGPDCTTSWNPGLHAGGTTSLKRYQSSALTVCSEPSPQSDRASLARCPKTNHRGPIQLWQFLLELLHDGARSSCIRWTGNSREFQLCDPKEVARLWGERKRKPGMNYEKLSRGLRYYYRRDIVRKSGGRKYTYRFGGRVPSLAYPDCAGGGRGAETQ
# Outline: as §1
# ELF3 = biological target: T5, ELF3 (Homo sapiens, UniProt P78545 1-371); conditions: protein: recombinant; tags: N-terminal GST; dsDNA, one strand shown
# T5 sequence: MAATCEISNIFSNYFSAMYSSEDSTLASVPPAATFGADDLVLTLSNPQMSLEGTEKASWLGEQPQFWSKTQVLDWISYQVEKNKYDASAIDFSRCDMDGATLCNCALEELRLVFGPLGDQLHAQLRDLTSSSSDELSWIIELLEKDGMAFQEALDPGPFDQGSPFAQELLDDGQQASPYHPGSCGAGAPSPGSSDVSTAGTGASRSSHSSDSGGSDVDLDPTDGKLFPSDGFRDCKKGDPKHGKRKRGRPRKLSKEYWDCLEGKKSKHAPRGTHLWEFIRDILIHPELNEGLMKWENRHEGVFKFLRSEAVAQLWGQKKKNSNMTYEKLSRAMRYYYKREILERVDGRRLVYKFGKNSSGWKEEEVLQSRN
# Outline: as §1
# CRX = CRX (Homo sapiens, UniProt O43186 1-299); conditions: protein: recombinant; tags: N-terminal GST; dsDNA, one strand shown
# Sequence of CRX (O43186 whole entry): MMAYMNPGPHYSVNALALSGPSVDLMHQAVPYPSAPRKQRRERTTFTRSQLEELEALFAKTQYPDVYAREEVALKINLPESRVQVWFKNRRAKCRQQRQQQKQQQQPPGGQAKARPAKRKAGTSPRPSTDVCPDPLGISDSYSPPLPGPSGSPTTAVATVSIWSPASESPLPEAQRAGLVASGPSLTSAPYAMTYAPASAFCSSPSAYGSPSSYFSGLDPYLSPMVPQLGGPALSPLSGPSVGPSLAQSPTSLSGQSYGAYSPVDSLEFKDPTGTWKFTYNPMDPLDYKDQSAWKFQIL
# Outline: as §1
# ETV1 = ETV1 (Homo sapiens, UniProt P50549 1-477); conditions: protein: recombinant; tags: N-terminal GST; dsDNA, one strand shown
# Sequence of ETV1 (P50549 whole entry): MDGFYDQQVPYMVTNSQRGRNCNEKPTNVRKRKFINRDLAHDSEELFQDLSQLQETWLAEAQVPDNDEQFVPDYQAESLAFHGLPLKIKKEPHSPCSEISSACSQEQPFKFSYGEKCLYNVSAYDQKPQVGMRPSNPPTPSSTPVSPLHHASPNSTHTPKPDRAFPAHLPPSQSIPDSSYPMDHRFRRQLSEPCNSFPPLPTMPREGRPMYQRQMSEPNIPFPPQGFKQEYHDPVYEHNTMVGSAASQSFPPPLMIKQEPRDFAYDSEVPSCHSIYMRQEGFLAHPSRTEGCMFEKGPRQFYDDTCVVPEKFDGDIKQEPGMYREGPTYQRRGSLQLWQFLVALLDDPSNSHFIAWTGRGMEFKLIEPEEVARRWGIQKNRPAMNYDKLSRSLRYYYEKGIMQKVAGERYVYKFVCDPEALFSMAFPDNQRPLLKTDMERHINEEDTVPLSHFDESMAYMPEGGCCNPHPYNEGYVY
# Outline: as §1
# ERF = biological target: T6, ERF (Homo sapiens, UniProt P50548 1-548); conditions: protein: recombinant; tags: N-terminal GST; dsDNA, one strand shown
# T6 sequence: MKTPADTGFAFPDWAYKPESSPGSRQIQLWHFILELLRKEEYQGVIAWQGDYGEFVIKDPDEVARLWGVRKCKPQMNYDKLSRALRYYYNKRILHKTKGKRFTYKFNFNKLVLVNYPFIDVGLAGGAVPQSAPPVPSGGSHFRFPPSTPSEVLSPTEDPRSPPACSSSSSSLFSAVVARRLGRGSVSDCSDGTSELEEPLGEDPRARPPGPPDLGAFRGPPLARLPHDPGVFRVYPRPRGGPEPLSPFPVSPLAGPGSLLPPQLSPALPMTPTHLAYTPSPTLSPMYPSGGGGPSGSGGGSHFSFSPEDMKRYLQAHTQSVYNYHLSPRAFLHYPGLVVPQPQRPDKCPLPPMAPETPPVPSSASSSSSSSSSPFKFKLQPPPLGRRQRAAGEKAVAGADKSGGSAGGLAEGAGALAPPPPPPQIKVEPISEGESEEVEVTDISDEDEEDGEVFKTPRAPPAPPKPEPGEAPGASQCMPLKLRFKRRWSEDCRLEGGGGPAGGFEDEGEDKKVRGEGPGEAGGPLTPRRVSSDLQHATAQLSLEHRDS
# Outline: as §1
# ETV3L = biological target: T7, ETV3L (Homo sapiens, UniProt Q6ZN32 1-361); conditions: protein: recombinant; tags: N-terminal GST; dsDNA, one strand shown
# T7 sequence: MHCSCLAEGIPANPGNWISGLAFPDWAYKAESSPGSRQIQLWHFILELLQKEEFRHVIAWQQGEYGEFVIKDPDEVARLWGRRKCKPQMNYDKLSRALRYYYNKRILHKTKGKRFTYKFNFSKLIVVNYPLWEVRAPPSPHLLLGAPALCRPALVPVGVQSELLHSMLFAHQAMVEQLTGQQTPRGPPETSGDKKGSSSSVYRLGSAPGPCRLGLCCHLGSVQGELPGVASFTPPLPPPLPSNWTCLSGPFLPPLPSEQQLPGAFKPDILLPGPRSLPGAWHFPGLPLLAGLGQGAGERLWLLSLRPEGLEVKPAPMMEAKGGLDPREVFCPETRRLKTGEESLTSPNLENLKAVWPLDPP
# Outline: as §1
# ETS2 = biological target: T8, ETS2 (Homo sapiens, UniProt P15036 1-469); conditions: protein: recombinant; tags: N-terminal GST; dsDNA, one strand shown
# T8 sequence: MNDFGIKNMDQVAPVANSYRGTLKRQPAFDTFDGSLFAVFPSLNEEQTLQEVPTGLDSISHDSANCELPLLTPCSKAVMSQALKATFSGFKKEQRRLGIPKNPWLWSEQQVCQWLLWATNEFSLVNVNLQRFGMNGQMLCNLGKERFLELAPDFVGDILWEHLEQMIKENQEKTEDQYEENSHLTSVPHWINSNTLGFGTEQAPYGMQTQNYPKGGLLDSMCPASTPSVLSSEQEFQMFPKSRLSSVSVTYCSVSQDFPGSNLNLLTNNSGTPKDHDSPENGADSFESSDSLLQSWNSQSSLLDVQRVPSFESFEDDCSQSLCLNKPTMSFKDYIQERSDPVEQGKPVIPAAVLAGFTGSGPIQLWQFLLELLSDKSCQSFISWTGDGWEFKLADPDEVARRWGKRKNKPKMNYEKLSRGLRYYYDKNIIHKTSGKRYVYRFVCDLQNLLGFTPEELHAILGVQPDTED
# Outline: as §1
# SPDEF = biological target: T9, SPDEF (Homo sapiens, UniProt O95238 1-335); conditions: protein: recombinant; tags: N-terminal GST; dsDNA, one strand shown
# T9 sequence: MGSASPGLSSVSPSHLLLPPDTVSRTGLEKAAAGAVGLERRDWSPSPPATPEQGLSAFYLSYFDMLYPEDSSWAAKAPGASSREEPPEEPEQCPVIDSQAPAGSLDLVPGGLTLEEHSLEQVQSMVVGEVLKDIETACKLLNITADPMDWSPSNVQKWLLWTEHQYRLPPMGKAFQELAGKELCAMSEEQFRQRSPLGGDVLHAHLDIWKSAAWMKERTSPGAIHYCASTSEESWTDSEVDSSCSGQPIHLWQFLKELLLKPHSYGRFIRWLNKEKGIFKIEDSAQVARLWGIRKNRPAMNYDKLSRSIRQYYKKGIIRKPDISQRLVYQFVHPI
# Outline: as §1
# ETV7 = biological target: T10, ETV7 (Homo sapiens, UniProt Q9Y603 1-341); conditions: protein: recombinant; tags: N-terminal GST; dsDNA, one strand shown
# T10 sequence: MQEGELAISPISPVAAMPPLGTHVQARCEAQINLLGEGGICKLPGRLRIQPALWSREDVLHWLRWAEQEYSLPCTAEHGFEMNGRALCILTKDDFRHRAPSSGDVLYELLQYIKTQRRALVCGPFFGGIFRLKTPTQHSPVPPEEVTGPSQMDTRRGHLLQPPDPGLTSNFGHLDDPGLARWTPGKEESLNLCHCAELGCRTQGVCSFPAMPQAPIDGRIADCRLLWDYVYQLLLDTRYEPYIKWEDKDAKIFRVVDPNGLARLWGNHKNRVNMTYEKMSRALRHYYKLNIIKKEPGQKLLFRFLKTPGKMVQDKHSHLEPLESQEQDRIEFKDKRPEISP
# Outline: as §1
# ELF5 = biological target: T11, ELF5 (Homo sapiens, UniProt Q9UKW6-2 1-255); conditions: protein: recombinant; tags: N-terminal GST; dsDNA, one strand shown
# T11 sequence: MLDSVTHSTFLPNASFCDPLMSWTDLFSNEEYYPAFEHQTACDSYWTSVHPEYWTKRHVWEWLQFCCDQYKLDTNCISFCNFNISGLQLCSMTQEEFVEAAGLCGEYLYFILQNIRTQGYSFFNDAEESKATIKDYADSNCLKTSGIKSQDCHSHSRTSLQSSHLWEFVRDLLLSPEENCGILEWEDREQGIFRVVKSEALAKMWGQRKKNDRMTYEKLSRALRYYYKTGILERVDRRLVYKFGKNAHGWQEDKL
# Outline: as §1
# ETV3 = biological target: T12, ETV3 (Homo sapiens, UniProt P41162-2 1-143); conditions: protein: recombinant; tags: N-terminal GST; dsDNA, one strand shown
# T12 sequence: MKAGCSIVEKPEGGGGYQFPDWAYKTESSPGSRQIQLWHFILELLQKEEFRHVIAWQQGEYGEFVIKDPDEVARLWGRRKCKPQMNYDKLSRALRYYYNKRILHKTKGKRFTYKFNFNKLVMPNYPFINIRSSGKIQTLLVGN
# Outline: as §1
# ETV6 = ETV6 (Homo sapiens, UniProt P41212 1-452); conditions: protein: recombinant; tags: N-terminal GST; dsDNA, one strand shown
# Sequence of ETV6 (P41212 whole entry): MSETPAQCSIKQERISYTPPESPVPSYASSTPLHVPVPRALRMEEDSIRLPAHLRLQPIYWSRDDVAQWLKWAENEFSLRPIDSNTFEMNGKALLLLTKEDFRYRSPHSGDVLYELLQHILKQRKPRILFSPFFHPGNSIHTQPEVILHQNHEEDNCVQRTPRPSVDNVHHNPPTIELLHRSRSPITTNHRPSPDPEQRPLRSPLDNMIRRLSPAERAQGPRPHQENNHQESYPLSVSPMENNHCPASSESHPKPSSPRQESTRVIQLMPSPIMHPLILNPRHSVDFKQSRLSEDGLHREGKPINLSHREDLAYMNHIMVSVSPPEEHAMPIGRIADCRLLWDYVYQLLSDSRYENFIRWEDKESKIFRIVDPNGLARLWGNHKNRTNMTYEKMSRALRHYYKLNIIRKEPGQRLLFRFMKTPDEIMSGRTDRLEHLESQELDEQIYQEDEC
# Outline: as §1
sequence,measurement,setting,value
ATTTAT,binding signal,FEV,"1.34 fold enrichment (6-mer frequency, TF over GST control)"
same,binding signal,ETV5,"1.41 fold enrichment (6-mer frequency, TF over GST control)"
same,binding signal,HSF1,"1.68 fold enrichment (6-mer frequency, TF over GST control)"
same,binding signal,SPIC,"1.49 fold enrichment (6-mer frequency, TF over GST control)"
same,binding signal,ELF4,"1.35 fold enrichment (6-mer frequency, TF over GST control)"
same,binding signal,ELK4,"1.53 fold enrichment (6-mer frequency, TF over GST control)"
same,binding signal,ETV2,"1.44 fold enrichment (6-mer frequency, TF over GST control)"
same,binding signal,ELF3,"1.46 fold enrichment (6-mer frequency, TF over GST control)"
same,binding signal,CRX,"2.19 fold enrichment (6-mer frequency, TF over GST control)"
same,binding signal,ETV1,"1.43 fold enrichment (6-mer frequency, TF over GST control)"
same,binding signal,ERF,"1.51 fold enrichment (6-mer frequency, TF over GST control)"
same,binding signal,ETV3L,"1.54 fold enrichment (6-mer frequency, TF over GST control)"
same,binding signal,ETS2,"1.47 fold enrichment (6-mer frequency, TF over GST control)"
same,binding signal,SPDEF,"1.4 fold enrichment (6-mer frequency, TF over GST control)"
same,binding signal,ETV7,"1.48 fold enrichment (6-mer frequency, TF over GST control)"
same,binding signal,ELF5,"1.39 fold enrichment (6-mer frequency, TF over GST control)"
same,binding signal,ETV3,"1.41 fold enrichment (6-mer frequency, TF over GST control)"
same,binding signal,ETV6,"1.4 fold enrichment (6-mer frequency, TF over GST control)"
